# Laboratory results taken from PubChem BioAssay (NCI).
# About 83,000 compounds went through this panel and 20% of them were active in at least one assay; those are over-represented in the sample as a whole.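 A percent growth of 40 corresponds to 60% growth inhibition; 0 means no net growth; -100 means all cells died. Active threshold: below 10.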 Unmarked numbers belong to inactive results. Activity calls are given as the source filed them.
# Key:
# Assay in all cases: NCI-60 one-dose screen, 48 h (100 = growth as untreated, 0 = no growth, -100 = all killed)
# Settings in all cases: 10 µM unless noted
# [1] = system: DU-145 prostate
# [2] = system: K-562 leukemia
# [3] = system: MALME-3M melanoma
# [4] = system: MDA-MB-231 breast
# [5] = system: RXF 393 renal
# [6] = system: SF-268 CNS
# [7] = system: SF-295 CNS
# [8] = system: SF-539 CNS
# [9] = system: UACC-257 melanoma
# [10] = system: M14 melanoma
Structure (SMILES),growth [1],growth [2],growth [3],growth [4],growth [5],growth [6],growth [7],growth [8],growth [9],growth [10]
CNCCCn1c2c(c3ccc(F)cc3c1=O)C(=O)c1cc(OC)cnc1-2,0.683% (active),1.41% (active),-56.6% (active),11.7%,-78.8% (active),4.62% (active),-15.3% (active),-24.7% (active),-16.5% (active),-10.8% (active)
COc1ccc2nc(NC(=O)CN3CCn4c(nnc4C(F)(F)F)C3)sc2c1,106%,90.5%,106%,96.6%,91%,93.5%,92.5%,93.7%,99.5%,85.1%
NC(=O)NS(=O)(=O)c1ccc(N2N=C(C(F)(F)F)CC2c2cc(C(F)(F)F)cc(C(F)(F)F)c2)cc1 (stereo not given),85.1%,57.7%,87.4%,91.6%,11.8%,67.8%,68.6%,89.5%,31.5%,79.7%
O=C(Nc1cccc(Cl)c1)Nc1cccc(Cl)c1,78.6%,19.6%,68.1%,85.3%,132%,88.6%,24.8%,91.4%,105%,75.7%
N#CC(C#N)C(C#N)C#N,112%,105%,114%,108%,110%,104%,102%,105%,85.7%,99.7%
Cc1cc(=O)oc2cc(OCCn3c(C)nn(-c4ccc(Cl)cc4)c3=O)ccc12,21.6%,16.3%,32.9%,47.5%,37.4%,50.3%,14%,29.5%,22.5%,14.7%
COc1cccc2c1C(=O)c1c(O)c3c(c(O)c1C2=O)C[C@@](O)(C(C)=O)C[C@@H]3O[C@H]1C[C@H](N)[C@H](O)[C@H](C)O1,1.62% (active),-4.44% (active),-70.7% (active),-14.6% (active),-65.1% (active),-43.8% (active),-30.8% (active),-43.1% (active),-47.3% (active),-86.5% (active)
Cc1cc(Br)c(C)cc1Br,102%,89.8%,121%,111%,106%,100%,89.2%,103%,94.4%,100%
CN[C@@H]1C(OC2[C@H](O[C@H]3[C@H](O)[C@@H](O)[C@H](N=C(N)N)[C@@H](O)[C@@H]3N=C(N)N)OC(C)[C@]2(O)CO)OC(CO)C(O)C1O (stereo not given in full),109%,113%,106%,104%,114%,118%,103%,109%,107%,112%
C[C@]12CCC(=O)C=C1CC[C@H]1[C@@H]3C[C@@H](O)[C@](O)(C(=O)CO)[C@@]3(C)C[C@H](O)[C@@]12F,92.4%,110%,87%,102%,137%,85.5%,104%,91.9%,82.1%,85.6%
CCSc1nc(Nc2ccc(S(=O)(=O)Nc3ccon3)cc2)c(C#N)c(-c2cccc(Br)c2)n1,112%,77.9%,105%,97%,94.7%,99.3%,82%,82.2%,115%,104%
Cc1cc2c(cc1C)[n+](Cc1ccc3ccccc3n1)cn2Cc1ccc2ccccc2n1,24.1%,-0.971% (active),-28% (active),-7.81% (active),-6.38% (active),16.8%,5.16% (active),14.8%,-16.6% (active),-13.3% (active)
C=C1CCC2C3(C)COC(c4ccccc4)OC3CCC2(C)C1C/C=C1/C(=O)OCC1OC(C)=O (stereo not given),108%,74.2%,105%,94.9%,41%,102%,100%,105%,91.3%,89.4%
COc1cc(C2CC(c3ccc(C)cc3)=NN2C=O)ccc1OCCN(C)C (stereo not given),105%,83%,83.1%,97.2%,79.8%,89.8%,97.4%,89.5%,92.9%,96.8%
CC[C@H]1CN2CCc3cc(OC)c(OC)cc3C2C[C@@H]1CC1NCCc2cc(OC)c(OC)cc21 (stereo not given in full),-31.6% (active),-6.17% (active),-58.1% (active),-45.5% (active),-42.9% (active),-25.6% (active),-29.2% (active),-59.7% (active),-27.8% (active),-82.9% (active)
Nc1nc(SCc2cccnc2)c2ncn(C3OC(CO)C(O)C3O)c2n1 (stereo not given),113%,113%,92.4%,94.7%,101%,90.6%,99.1%,95.1%,92.7%,97.8%
c1ccc(COc2ccc(Nc3ncnc4c3cnn4-c3ccccc3)cc2)cc1,104%,90.3%,92.8%,101%,102%,108%,107%,99.6%,121%,101%
Oc1ccc(/C=N/Nc2nc3ccccc3s2)c(O)c1,32.4%,30%,52.4%,41.9%,53.9%,21.6%,36.4%,34.5%,37.4%,27.1%
Fc1ccccc1C1c2ccccc2-c2nccn21 (stereo not given),99.2%,73.9%,98.2%,102%,-1.68% (active),109%,89.3%,98.9%,96.6%,104%
C[C@H](C(=O)N[C@@H](Cc1ccc(-c2ccccc2)cc1)C(=O)NC1CC(C)(C)N(C)C(C)(C)C1)c1ccc(-c2ccccc2)c(F)c1,-83.1% (active),-56.9% (active),-71.5% (active),-68.5% (active),-73.2% (active),-70.9% (active),-66% (active),-79.5% (active),-66.2% (active),-82.6% (active)
CCN(CC)CCNCC(=O)Oc1ccc(/C=C/C(=O)CC(=O)/C=C/c2ccc(OC(=O)CNCCN(CC)CC)c(OC)c2)cc1OC,-56.6% (active),-37.7% (active),-0.278% (active),14%,-73% (active),13.5%,27.3%,-35.9% (active),53.7%,-18.6% (active)
COC(=O)C1=CCC(n2cnc3c(N)ncnc32)O1 (stereo not given),113%,91.8%,108%,98.5%,-7.73% (active),121%,113%,98%,105%,105%
O=C(COc1ccc(/C=C2\Cc3ccccc3C2=O)cc1)c1ccc(Cl)cc1,117%,92.9%,124%,82.2%,121%,120%,121%,101%,100%,104%
Cc1ccc(NC(=O)c2sc3nc4c(cc3c2N)C(=O)CCC4)cc1,96.4%,53.1%,89.1%,78%,108%,110%,47.1%,93.5%,74%,85.3%
COc1ccc(-c2cc(-c3cccnc3)nc(S(=O)(=O)CC(=O)Nc3ccc(C)cc3)c2C#N)cc1OC,95%,102%,94.7%,77.6%,90.4%,83.5%,97.9%,95.1%,104%,111%
Cc1ccccc1NC(=O)N/C(N)=N/c1nc2ccccc2s1,17.5%,6.45% (active),50.4%,43.2%,-2.64% (active),48.7%,11.8%,-17.9% (active),67.4%,9.91% (active)
O=C(Nc1cccc(-n2cc(-c3ccncc3)c(-c3cc(O)cc(Cl)c3)n2)c1)Nc1ccc(Cl)c(Cl)c1,-15.1% (active),1.06% (active),-35.1% (active),-38.1% (active),-70.3% (active),16.2%,-50.5% (active),-29% (active),-70.7% (active),-69.2% (active)
